Tests used:
[1] = target: Tyrosine-protein kinase Fyn (Homo sapiens) (UniProt P06241); conditions: at 1 µM
[2] = target: Tyrosine-protein kinase HCK (Homo sapiens) (UniProt P08631); conditions: at 0.1 µM
[3] = target: Tyrosine-protein kinase HCK (Homo sapiens) (UniProt P08631); conditions: at 1 µM
[4] = target: Insulin-like growth factor 1 receptor (Homo sapiens) (UniProt P08069); conditions: at 0.1 µM
[5] = target: Insulin-like growth factor 1 receptor (Homo sapiens) (UniProt P08069); conditions: at 1 µM
[6] = target: Insulin receptor (Homo sapiens) (UniProt P06213); conditions: at 0.1 µM
Sequence of Insulin receptor (Homo sapiens) (P06213 28-758 limits assumed): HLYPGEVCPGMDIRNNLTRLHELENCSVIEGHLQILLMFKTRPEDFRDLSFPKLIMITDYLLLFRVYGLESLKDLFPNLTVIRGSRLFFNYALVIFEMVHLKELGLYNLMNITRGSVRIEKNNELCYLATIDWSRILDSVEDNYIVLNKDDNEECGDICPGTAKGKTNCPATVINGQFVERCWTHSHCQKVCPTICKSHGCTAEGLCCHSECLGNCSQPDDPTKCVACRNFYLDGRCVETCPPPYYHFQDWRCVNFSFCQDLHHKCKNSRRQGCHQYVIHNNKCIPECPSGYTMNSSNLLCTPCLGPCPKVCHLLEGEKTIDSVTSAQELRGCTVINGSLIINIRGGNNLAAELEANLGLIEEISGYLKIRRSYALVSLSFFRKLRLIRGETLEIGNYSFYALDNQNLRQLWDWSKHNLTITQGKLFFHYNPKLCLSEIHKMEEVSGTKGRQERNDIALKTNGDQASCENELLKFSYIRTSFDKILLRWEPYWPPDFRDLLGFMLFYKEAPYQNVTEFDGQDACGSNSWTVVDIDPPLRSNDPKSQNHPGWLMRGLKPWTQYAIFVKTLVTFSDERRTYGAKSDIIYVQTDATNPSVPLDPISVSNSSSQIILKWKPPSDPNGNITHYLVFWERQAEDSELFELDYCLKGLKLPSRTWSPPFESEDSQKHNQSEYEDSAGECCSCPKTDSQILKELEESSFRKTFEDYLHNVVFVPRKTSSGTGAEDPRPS
Sequence of Insulin receptor (Homo sapiens) (P06213 763-1382 limits assumed): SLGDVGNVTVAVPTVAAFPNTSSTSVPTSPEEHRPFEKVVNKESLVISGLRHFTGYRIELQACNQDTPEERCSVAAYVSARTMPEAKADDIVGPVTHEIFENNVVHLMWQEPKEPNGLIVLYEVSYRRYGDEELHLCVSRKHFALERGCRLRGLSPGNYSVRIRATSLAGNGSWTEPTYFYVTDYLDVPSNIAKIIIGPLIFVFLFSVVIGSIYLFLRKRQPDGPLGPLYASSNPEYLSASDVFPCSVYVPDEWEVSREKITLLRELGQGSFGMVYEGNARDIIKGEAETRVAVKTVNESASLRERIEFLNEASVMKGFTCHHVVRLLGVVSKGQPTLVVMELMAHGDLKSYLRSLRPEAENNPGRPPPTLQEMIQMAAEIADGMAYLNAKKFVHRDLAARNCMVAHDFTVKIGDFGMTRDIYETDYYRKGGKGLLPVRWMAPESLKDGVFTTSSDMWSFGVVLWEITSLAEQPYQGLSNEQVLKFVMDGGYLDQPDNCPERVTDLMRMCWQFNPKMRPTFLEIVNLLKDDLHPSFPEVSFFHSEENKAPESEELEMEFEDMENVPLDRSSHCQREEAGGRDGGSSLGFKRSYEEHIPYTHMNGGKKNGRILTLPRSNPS

[7] = target: Insulin receptor (Homo sapiens) (UniProt P06213); conditions: at 1 µM
[8] = target: Insulin receptor-related protein (Homo sapiens) (UniProt P14616); conditions: at 0.1 µM
[9] = target: Insulin receptor-related protein (Homo sapiens) (UniProt P14616); conditions: at 1 µM
[10] = target: T1, Tyrosine-protein kinase ITK/TSK (Homo sapiens) (UniProt Q08881); conditions: at 0.1 µM
T1 sequence (whole entry): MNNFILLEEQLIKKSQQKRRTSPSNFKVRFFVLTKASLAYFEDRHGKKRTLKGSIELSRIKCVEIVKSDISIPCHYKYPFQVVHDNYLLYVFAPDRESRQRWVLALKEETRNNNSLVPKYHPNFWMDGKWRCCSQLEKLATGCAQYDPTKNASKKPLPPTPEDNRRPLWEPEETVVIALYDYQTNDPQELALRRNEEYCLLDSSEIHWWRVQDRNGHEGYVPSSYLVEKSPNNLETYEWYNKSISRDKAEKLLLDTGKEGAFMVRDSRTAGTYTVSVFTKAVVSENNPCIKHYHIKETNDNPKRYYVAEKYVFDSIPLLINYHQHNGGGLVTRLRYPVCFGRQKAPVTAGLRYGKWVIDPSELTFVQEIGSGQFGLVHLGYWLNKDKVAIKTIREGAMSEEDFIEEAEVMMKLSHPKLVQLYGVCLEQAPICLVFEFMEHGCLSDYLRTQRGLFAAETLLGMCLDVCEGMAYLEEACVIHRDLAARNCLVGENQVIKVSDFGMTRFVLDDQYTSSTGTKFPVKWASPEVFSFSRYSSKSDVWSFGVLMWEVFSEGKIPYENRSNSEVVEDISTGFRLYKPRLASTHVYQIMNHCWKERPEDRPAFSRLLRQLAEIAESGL

[11] = target: T1, Tyrosine-protein kinase ITK/TSK (Homo sapiens); conditions: at 1 µM
[12] = target: Tyrosine-protein kinase JAK1 (Homo sapiens) (UniProt P23458); conditions: at 0.1 µM
Sequence of Tyrosine-protein kinase JAK1 (Homo sapiens) (P23458 whole entry): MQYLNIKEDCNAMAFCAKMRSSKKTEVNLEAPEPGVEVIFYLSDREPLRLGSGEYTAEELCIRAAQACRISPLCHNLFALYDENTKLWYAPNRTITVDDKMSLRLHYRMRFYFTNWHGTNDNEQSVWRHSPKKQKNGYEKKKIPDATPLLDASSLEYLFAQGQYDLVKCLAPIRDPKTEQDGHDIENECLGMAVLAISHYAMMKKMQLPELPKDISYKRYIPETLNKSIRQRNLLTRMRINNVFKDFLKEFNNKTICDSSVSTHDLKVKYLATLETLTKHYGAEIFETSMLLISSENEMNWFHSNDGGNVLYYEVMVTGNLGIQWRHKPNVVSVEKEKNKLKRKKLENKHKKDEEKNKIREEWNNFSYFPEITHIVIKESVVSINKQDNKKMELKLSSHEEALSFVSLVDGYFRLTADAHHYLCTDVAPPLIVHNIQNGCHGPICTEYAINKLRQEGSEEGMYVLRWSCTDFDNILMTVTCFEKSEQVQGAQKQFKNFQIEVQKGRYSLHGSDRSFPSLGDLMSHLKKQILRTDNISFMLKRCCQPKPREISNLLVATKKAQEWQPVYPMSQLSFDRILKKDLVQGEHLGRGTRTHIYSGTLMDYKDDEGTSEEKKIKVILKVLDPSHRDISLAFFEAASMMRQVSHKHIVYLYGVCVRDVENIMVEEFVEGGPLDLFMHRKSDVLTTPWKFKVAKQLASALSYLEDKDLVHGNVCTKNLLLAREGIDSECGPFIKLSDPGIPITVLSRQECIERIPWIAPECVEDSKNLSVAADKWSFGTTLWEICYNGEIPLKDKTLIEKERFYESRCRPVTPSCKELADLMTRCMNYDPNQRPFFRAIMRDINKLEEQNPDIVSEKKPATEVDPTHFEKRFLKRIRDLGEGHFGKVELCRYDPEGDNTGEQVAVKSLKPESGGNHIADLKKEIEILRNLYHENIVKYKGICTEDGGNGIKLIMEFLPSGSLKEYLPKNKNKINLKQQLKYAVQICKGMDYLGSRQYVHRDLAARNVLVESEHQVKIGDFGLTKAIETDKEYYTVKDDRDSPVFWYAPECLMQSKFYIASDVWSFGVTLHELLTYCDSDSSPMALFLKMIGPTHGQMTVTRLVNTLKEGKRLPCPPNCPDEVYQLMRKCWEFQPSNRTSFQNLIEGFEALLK

[13] = target: Tyrosine-protein kinase JAK1 (Homo sapiens) (UniProt P23458); conditions: at 1 µM
[14] = target: Tyrosine-protein kinase JAK2 (Homo sapiens) (UniProt O60674); conditions: at 0.1 µM
[15] = target: Tyrosine-protein kinase JAK2 (Homo sapiens) (UniProt O60674); conditions: at 1 µM
[16] = target: T2, Tyrosine-protein kinase JAK3 (Homo sapiens) (UniProt P52333); conditions: at 0.1 µM
T2 sequence (whole entry): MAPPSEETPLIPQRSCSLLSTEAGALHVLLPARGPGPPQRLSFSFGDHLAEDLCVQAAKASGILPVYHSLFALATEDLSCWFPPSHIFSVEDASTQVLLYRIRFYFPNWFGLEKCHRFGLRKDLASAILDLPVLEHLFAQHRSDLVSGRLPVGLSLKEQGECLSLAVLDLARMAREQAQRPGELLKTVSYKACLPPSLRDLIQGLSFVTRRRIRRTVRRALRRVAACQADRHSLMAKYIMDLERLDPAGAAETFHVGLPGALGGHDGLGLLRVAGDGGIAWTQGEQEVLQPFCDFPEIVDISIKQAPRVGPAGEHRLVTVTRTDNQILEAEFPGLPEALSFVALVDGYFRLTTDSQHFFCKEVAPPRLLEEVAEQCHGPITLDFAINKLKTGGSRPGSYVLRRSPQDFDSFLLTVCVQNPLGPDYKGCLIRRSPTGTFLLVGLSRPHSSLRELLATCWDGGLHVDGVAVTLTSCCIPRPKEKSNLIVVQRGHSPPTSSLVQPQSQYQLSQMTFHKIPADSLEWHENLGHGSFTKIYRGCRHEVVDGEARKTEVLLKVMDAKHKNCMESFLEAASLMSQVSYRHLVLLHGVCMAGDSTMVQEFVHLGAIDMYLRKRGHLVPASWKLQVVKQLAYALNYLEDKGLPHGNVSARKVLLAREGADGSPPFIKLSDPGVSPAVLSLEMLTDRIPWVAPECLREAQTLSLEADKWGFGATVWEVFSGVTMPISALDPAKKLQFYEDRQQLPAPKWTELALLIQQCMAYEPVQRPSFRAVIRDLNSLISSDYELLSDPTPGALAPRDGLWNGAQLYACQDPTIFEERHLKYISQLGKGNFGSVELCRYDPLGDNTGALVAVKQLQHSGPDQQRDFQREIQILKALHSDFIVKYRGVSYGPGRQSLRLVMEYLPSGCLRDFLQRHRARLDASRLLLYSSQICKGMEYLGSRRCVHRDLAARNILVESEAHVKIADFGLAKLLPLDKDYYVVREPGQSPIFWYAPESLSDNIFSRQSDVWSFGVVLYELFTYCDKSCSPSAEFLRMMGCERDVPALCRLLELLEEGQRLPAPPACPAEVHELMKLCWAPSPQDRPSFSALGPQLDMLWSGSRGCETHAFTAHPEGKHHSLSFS

[17] = target: T2, Tyrosine-protein kinase JAK3 (Homo sapiens); conditions: at 1 µM
[18] = target: Vascular endothelial growth factor receptor 2 (Homo sapiens) (UniProt P35968); conditions: at 0.1 µM
[19] = target: Vascular endothelial growth factor receptor 2 (Homo sapiens) (UniProt P35968); conditions: at 1 µM
[20] = target: Mast/stem cell growth factor receptor Kit (Homo sapiens) (UniProt P10721); conditions: at 0.1 µM;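 note: values are mean inhibition of KIT, from the GSK PKIS dataset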

Sequence of Tyrosine-protein kinase Fyn (Homo sapiens) (P06241 2-537 limits assumed): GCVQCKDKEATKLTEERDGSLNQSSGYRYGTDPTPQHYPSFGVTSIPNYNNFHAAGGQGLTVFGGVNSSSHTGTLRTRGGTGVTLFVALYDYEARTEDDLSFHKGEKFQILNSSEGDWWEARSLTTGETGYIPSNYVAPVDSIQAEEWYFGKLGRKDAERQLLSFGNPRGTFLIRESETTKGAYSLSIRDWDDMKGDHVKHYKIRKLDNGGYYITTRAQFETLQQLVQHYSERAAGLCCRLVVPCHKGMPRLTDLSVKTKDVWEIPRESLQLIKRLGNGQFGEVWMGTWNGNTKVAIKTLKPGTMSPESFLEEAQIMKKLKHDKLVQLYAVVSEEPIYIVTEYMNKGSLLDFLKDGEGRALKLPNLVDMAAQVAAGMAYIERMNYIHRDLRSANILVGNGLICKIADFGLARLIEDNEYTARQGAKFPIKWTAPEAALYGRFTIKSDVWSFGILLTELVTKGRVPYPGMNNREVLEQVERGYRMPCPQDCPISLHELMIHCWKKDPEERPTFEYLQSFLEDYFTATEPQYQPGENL
Sequence of Insulin-like growth factor 1 receptor (Homo sapiens) (P08069 31-736 limits assumed): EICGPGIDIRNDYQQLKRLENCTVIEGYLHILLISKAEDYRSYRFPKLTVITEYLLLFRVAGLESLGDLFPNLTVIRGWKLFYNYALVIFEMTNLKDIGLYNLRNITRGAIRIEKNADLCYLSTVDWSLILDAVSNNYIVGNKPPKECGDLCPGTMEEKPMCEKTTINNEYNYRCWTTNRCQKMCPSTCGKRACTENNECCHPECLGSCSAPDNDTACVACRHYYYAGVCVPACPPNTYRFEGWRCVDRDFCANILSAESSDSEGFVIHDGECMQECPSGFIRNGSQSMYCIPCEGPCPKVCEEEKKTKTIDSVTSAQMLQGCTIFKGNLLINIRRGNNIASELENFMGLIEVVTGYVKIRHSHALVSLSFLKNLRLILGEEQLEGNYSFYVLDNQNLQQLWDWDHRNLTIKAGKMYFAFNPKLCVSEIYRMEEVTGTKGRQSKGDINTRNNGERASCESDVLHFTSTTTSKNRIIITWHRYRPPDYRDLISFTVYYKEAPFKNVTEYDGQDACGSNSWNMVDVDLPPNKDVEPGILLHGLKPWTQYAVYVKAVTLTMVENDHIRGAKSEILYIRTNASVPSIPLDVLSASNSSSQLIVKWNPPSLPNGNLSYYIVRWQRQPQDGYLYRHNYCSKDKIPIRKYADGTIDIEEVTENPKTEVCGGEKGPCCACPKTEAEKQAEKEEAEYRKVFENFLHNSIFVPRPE
Sequence of Insulin-like growth factor 1 receptor (Homo sapiens) (P08069 741-1367 limits assumed): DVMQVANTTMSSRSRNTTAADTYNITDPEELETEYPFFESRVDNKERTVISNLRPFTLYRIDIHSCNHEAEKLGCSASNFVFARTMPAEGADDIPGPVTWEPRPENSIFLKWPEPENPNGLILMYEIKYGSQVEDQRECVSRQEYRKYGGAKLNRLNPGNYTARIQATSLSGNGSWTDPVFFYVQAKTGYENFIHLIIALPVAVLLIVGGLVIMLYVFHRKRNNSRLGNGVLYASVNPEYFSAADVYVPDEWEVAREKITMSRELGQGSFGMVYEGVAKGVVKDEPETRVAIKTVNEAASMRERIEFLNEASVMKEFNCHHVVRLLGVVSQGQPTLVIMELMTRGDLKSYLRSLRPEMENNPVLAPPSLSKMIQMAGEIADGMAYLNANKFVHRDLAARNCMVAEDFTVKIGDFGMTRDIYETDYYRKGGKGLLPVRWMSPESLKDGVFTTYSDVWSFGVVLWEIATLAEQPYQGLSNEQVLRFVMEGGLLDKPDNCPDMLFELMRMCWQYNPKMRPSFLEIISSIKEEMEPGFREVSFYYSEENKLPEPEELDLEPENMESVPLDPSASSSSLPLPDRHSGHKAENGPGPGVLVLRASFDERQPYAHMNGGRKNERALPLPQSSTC
Sequence of Tyrosine-protein kinase HCK (Homo sapiens) (P08631 2-526 limits assumed): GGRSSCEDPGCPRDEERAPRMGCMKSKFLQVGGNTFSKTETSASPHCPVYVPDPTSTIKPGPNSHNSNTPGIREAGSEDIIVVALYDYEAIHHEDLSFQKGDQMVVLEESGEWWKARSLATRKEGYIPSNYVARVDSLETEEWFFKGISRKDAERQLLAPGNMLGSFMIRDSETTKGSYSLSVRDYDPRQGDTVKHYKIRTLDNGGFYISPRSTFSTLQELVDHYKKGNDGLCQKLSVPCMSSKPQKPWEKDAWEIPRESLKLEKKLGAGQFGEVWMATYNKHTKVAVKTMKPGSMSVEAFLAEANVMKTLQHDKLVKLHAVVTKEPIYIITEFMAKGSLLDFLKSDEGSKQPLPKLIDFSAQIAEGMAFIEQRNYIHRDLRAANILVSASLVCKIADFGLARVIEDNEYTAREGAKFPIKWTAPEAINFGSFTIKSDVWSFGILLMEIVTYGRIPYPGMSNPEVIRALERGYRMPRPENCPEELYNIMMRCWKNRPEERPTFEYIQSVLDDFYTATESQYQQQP

| Compound | inhibition [1] [%] | inhibition [2] [%] | inhibition [3] [%] | inhibition [4] [%] | inhibition [5] [%] | inhibition [6] [%] | inhibition [7] [%] | inhibition [8] [%] | inhibition [9] [%] | inhibition [10] [%] | inhibition [11] [%] | inhibition [12] [%] | inhibition [13] [%] | inhibition [14] [%] | inhibition [15] [%] | inhibition [16] [%] | inhibition [17] [%] | inhibition [18] [%] | inhibition [19] [%] | inhibition [20] [%] |
| --- | --- | --- | --- | --- | --- | --- | --- | --- | --- | --- | --- | --- | --- | --- | --- | --- | --- | --- | --- | --- |
| Cc1cc(Cl)cc2c1NC(=O)C2=NNc1ccc(S(N)(=O)=O)cc1 | 3.01 | 2.49 | 4.3 | 2.32 | 0.19 | 2.78 | 4.18 | -0.92 | 1.47 | 1.14 | 1.14 | 2.03 | 12.7 | -0.3 | 0.42 | -0.31 | 0.84 | 1.84 | 4.19 |  |
| COc1cccc(-n2ncc3c(N/N=C/c4ccc(C)cc4)ncnc32)c1 | 16.5 | 7.32 | 16.2 | 5.92 | 22.9 | 21.4 | 82.2 | 2.51 | 15.3 | 2.28 | 3.5 | 5.68 | 3.83 | 1.5 | 1.98 | -0.38 | 1.11 | 6.36 | 19.1 | 6.06 |
| NS(=O)(=O)c1cccc(Nc2cc(-c3ccc(F)cc3)n[nH]2)c1 | 5.32 | 3.23 | 7.76 | 0.35 | 1.22 | 0.86 | 1.03 | 1.9 | 2.3 | 1.67 | 6.64 | 3.56 | 10.4 | 0.36 | 1.81 | -1.55 | 1.11 | 5.37 | 15.3 | 34.5 |
| Cc1ccc(NC(=O)CC2CC2)cc1-c1ccc(C(=O)NCC2CC2)cc1 | 5.9 | 9 | 10.3 | 1.36 | 2.09 | 2.71 | 5.25 | 2.99 | 3.28 | 1.08 | 1.47 | 1.27 | 6.97 | 1.47 | 5.47 | -0.78 | 2.17 | 9.88 | 12.3 | 3.18 |
| CCn1c(-c2nonc2N)nc2ccc(F)cc21 | 4.14 | 4.97 | 7.63 | 4.55 | 8.11 | 5.06 | 5.22 | 4.24 | 3.56 | 2.15 | 1.52 | 5.5 | 10.5 | 1.07 | 1.29 | -1.62 | -1.23 | 5.19 | 6.9 | 5.81 |
| NS(=O)(=O)c1ccc(N/N=C2\C(=O)Nc3ccc(Cl)cc32)cc1 | 8.06 | 5 | 11.4 | 6.7 | 4.64 | 1.04 | 2.77 | 3.26 | 3.42 | 0.97 | 4.1 | 4.77 | 11.7 | 1.28 | 1.55 | -2.01 | 1.21 | 1.7 | 16.9 | 41.3 |
| CCCN1CCCC(c2ccc(Nc3nc(Nc4cc(F)ccc4C(N)=O)c4cc[nH]c4n3)c(OC)c2)C1 (centres undefined) | 16.1 | 7.06 | 11.9 | 93 | 94.8 | 98.9 | 96.2 | 93.7 | 97 | 2.35 | 6 | -0.47 | -0.81 | 1.82 | 2.51 | -1.48 | -3.27 | 7.45 | 16.6 | 8.98 |

— ChEMBL document CHEMBL1961873, “Compounds: GSK PKIS; Assays: Nanosyn kinase panel” (2012)
